Test results from PubChem BioAssay (NCI).
“And” between values parts separate entries of the source, which are not always exact repeats. Equal values may be shown once. This is part of a sample that, as a whole, favours compounds with a hit. Of some 79,000 tested, about 15% had one in any assay. Some structures have more than one record in an assay (separate samples or runs), and their calls can disagree. The source made the active and inactive calls. Rule as the data show it: active = growth inhibition above about 70%; inactive = the rest.

Assays:
[1] = NCI Yeast Anticancer Drug Screen. Data for the wt2 strain (AID 169); conditions: S. cerevisiae wt2 strain growth inhibition, stronger effect = higher value
How it was run: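 Steps: yeast strain treated with compound; growth recorded; inhibition calculated relative to cultures given vehicle alone.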

[2] = NCI Yeast Anticancer Drug Screen. Data for the mlh1 strain (AID 171);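 also: 0% = growth of vehicle-treated control cultures of the same strain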; conditions: S. cerevisiae mlh1 strain growth inhibition, stronger effect = higher value
How it was run: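 Yeast screen: mutant strain plus compound, growth scored against vehicle control wells.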

[3] = NCI Yeast Anticancer Drug Screen. Data for the mlh1 rad18 strain (AID 175); conditions: S. cerevisiae mlh1 rad18 strain growth inhibition, stronger effect = higher value
How it was run: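 Compound-treated yeast growth, normalised to vehicle controls. Strain bears defined DNA repair mutations.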

[4] = NCI Yeast Anticancer Drug Screen. Data for the rad18 strain (AID 177); conditions: S. cerevisiae rad18 mutant growth inhibition, stronger effect = higher value
How it was run: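 Inhibition values reflect reduced yeast growth compared with vehicle-treated controls, using a strain engineered with a DNA damage repair defect.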

[5] = NCI Yeast Anticancer Drug Screen. Data for the rad52 strain (AID 147);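 also: 0% = growth of vehicle-treated control cultures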; conditions: S. cerevisiae rad52 mutant growth inhibition, stronger effect = higher value
How it was run: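 Genetically altered yeast (DNA damage repair defect) treated with compound; inhibition calculated relative to vehicle.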

[6] = NCI Yeast Anticancer Drug Screen. Data for the wt1 strain (AID 149);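 also: 0% = growth of vehicle-treated wt1 cultures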; conditions: S. cerevisiae wt1 strain (SPY 50644) growth inhibition, stronger effect = higher value
How it was run: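 Each compound is tested on wt1 yeast and the loss of growth versus vehicle gives the inhibition value.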

[7] = NCI Yeast Anticancer Drug Screen. Data for the rad50EPP+ strain (AID 151);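 also: 0% = growth of vehicle-treated control cultures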; conditions: S. cerevisiae rad50 mutant strain, stronger effect = higher value
How it was run: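 Strain rad50EPP+; compound exposure; % growth inhibition vs vehicle.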

[8] = NCI Yeast Anticancer Drug Screen. Data for the mgt1 strain (AID 153); conditions: S. cerevisiae mgt1 mutant growth inhibition, stronger effect = higher value
How it was run: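 Read-out: yeast growth inhibition vs vehicle control. Strain mgt1, drawn from a panel altered in DNA damage repair or cell cycle control.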

[9] = NCI Yeast Anticancer Drug Screen. Data for the rad50 strain (AID 155);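 also: 0% = growth of vehicle-only cultures of the same strain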; conditions: S. cerevisiae rad50 strain growth inhibition, stronger effect = higher value
How it was run: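 Vehicle-treated cultures provide the reference for the growth inhibition reported for compound-exposed, repair-deficient yeast.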

[10] = NCI Yeast Anticancer Drug Screen. Data for the mec2-1 strain (AID 157); conditions: S. cerevisiae mec2-1 strain, stronger effect = higher value
How it was run: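 Cells of the genetically defined mec2-1 yeast strain are incubated with test compound. Inhibition of growth is calculated against vehicle-treated controls.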

[11] = NCI Yeast Anticancer Drug Screen. Data for the rad14 strain (AID 159);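 also: 0% = growth of vehicle-treated control cultures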; conditions: S. cerevisiae rad14 strain growth inhibition, stronger effect = higher value
How it was run: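 Inhibition of growth is reported for a repair-deficient yeast mutant following compound treatment, calculated relative to cultures that received vehicle.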

[12] = NCI Yeast Anticancer Drug Screen. Data for the sgs1 mgt1 strain (AID 161);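 also: 0% = growth of cultures given vehicle only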; conditions: S. cerevisiae sgs1 mgt1 strain, stronger effect = higher value
How it was run: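 Test agents were incubated with a DNA-repair-mutant yeast strain. Growth was then read and compared against vehicle-treated controls.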

[13] = NCI Yeast Anticancer Drug Screen. Data for the CLN2oe strain (AID 163);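 also: 0% = growth of vehicle-only control cultures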; conditions: S. cerevisiae CLN2oe strain, stronger effect = higher value
How it was run: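 Strain altered in cell-cycle control, incubated with compound; growth compared to solvent-treated controls.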

[14] = NCI Yeast Anticancer Drug Screen. Data for the cln2 rad14 strain (AID 165);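 also: 0% = growth equal to vehicle treated cultures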; conditions: S. cerevisiae cln2 rad14 strain, stronger effect = higher value
How it was run: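 The screen exposed genetically defined yeast (cln2 rad14) to test compounds and scored growth inhibition relative to vehicle-treated controls.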

[15] = NCI Yeast Anticancer Drug Screen. Data for the bub3 strain (AID 167); conditions: S. cerevisiae bub3 mutant strain, stronger effect = higher value
How it was run: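 Mutant yeast screening strain plus compound; vehicle-treated cultures serve as the 0% inhibition reference.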

[16] = NCI Yeast Anticancer Drug Screen. Data for the sgs1 strain (AID 173);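 also: 0% = growth of vehicle-only control cultures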; conditions: S. cerevisiae sgs1 mutant, stronger effect = higher value
How it was run: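 Inhibition of yeast growth served as the measure. The mutant strain was treated with each compound, and growth was normalised to cultures receiving vehicle alone.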

[17] = at 5.0 µM (retest, dose inferred, filed as 0.5)
[18] = at 50.0 µM (retest, dose inferred, filed as 5.0)

Measured: growth inhibition

CN(CCN(C)Cc1ccccc1)Cc1ccccc1
inactive: [1]; at 1.2 µM -17% | [1]; at 3.7 µM -9% | [1]; at 11.0 µM 2% | [1]; at 33.0 µM 1% | [1]; at 100.0 µM 14% | [2]; at 1.2 µM 8% | [2]; at 3.7 µM 4% | [2]; at 11.0 µM 12% | [2]; at 33.0 µM 23% | [2]; at 100.0 µM 52% | [3]; [17] 25% | [3]; at 50.0 µM 32.3% | [4]; at 1.2 µM -2% | [4]; at 3.7 µM 14% | [4]; at 11.0 µM 17% | [4]; at 33.0 µM 32% | [4]; at 100.0 µM 35%
active: [3]; [18] 72%

S=c1sc2c(s1)SCCS2
-2% (inactive) and 75.5% (active): [12]; at 50.0 µM
inactive: [5]; at 1.2 µM 1% | [5]; at 3.7 µM 1% | [5]; at 11.0 µM 4% | [5]; at 33.0 µM 5% | [5]; at 100.0 µM 7% | [6]; at 1.2 µM -1% | [6]; at 3.7 µM 1% | [6]; at 11.0 µM 1% | [6]; at 33.0 µM 0% | [6]; at 100.0 µM 2% | [7]; at 1.2 µM 2% | [7]; at 3.7 µM 3% | [7]; at 11.0 µM 6% | [7]; at 33.0 µM 14% | [7]; at 100.0 µM 9% | [8]; at 1.2 µM -2% | [8]; at 3.7 µM -1% | [8]; at 11.0 µM 18% | [8]; at 33.0 µM -14% | [8]; at 100.0 µM 5% | [9]; at 1.2 µM 0% | [9]; at 3.7 µM 3% | [9]; [17] 14% | [9]; at 11.0 µM -16% | [9]; at 33.0 µM 5% | [9]; [18] 49% | [9]; at 50.0 µM 13.7% and 58.8% | [9]; at 100.0 µM 6% | [10]; at 1.2 µM 2% | [10]; at 3.7 µM 2% | [10]; [17] -11% | [10]; at 11.0 µM -1% | [10]; at 33.0 µM -2% | [10]; [18] 23% | [10]; at 50.0 µM 5.65% and 50% | [10]; at 100.0 µM 0% | [11]; at 1.2 µM 1% | [11]; at 3.7 µM -4% | [11]; at 11.0 µM -2% | [11]; at 33.0 µM -1% | [11]; at 100.0 µM 5% | [12]; [17] -8% | [12]; [18] 54% | [13]; at 1.2 µM 0% | [13]; at 3.7 µM 0% | [13]; at 11.0 µM -2% | [13]; at 33.0 µM -4% | [13]; at 100.0 µM 0% | [14]; [17] -14% | [14]; [18] 32% | [14]; at 50.0 µM 7.95% and 60.4% | [15]; at 1.2 µM 1% | [15]; at 3.7 µM 2% | [15]; [17] -20% | [15]; at 11.0 µM 6% | [15]; at 33.0 µM 5% | [15]; [18] 49% | [15]; at 50.0 µM 20.4% and 64.8% | [15]; at 100.0 µM 4% | [1]; at 1.2 µM 1% | [1]; at 3.7 µM 2% | [1]; at 11.0 µM 2% | [1]; at 33.0 µM 3% | [1]; at 100.0 µM 4% | [2]; at 1.2 µM 1% | [2]; at 3.7 µM -2% | [2]; at 11.0 µM 5% | [2]; at 33.0 µM 1% | [2]; at 100.0 µM 3% | [16]; at 1.2 µM -1% | [16]; at 3.7 µM -1% | [16]; at 11.0 µM 0% | [16]; at 33.0 µM 0% | [16]; at 100.0 µM 3% | [3]; [17] 46% | [3]; [18] 59% | [3]; at 50.0 µM 20.8% and 57.5% | [4]; at 1.2 µM -4% | [4]; at 3.7 µM -3% | [4]; at 11.0 µM -2% | [4]; at 33.0 µM -15% | [4]; at 100.0 µM 6%

CCOC(=O)C(C(=O)OCC)=P(c1ccccc1)(c1ccccc1)c1ccccc1
active: [5]; at 100.0 µM 95% | [6]; at 100.0 µM 93% | [8]; at 100.0 µM 78% | [9]; at 100.0 µM 96% | [10]; at 100.0 µM 98% | [11]; at 100.0 µM 93% | [13]; at 100.0 µM 84% | [15]; at 100.0 µM 93% | [1]; at 100.0 µM 95% | [2]; at 100.0 µM 92% | [16]; at 100.0 µM 94% | [4]; at 100.0 µM 95%
inactive: [5]; at 1.2 µM 0% | [5]; at 3.7 µM 0% | [5]; at 11.0 µM 2% | [5]; at 33.0 µM 0% | [6]; at 1.2 µM 0% | [6]; at 3.7 µM 1% | [6]; at 11.0 µM 1% | [6]; at 33.0 µM -3% | [7]; at 1.2 µM -2% | [7]; at 3.7 µM -3% | [7]; at 11.0 µM -2% | [7]; at 33.0 µM -1% | [7]; at 100.0 µM 3% | [8]; at 1.2 µM 0% | [8]; at 3.7 µM 3% | [8]; at 11.0 µM 1% | [8]; at 33.0 µM -6% | [9]; at 1.2 µM -58% | [9]; at 3.7 µM 0% | [9]; [17] -2% | [9]; at 11.0 µM -3% | [9]; at 33.0 µM -3% | [9]; [18] 36% | [9]; at 50.0 µM 12.4% | [10]; at 1.2 µM 0% | [10]; at 3.7 µM -1% | [10]; [17] 1% | [10]; at 11.0 µM 0% | [10]; at 33.0 µM 0% | [10]; [18] 16% | [10]; at 50.0 µM 12.1% | [11]; at 1.2 µM 0% | [11]; at 3.7 µM 2% | [11]; at 11.0 µM 5% | [11]; at 33.0 µM 6% | [12]; [17] -10% | [12]; [18] 60% | [12]; at 50.0 µM 47% | [13]; at 1.2 µM 0% | [13]; at 3.7 µM -1% | [13]; at 11.0 µM -1% | [13]; at 33.0 µM -2% | [14]; [17] 0% | [14]; [18] -3% | [14]; at 50.0 µM -2.05% | [15]; at 1.2 µM -1% | [15]; at 3.7 µM 1% | [15]; [17] -3% | [15]; at 11.0 µM 1% | [15]; at 33.0 µM -3% | [15]; [18] 19% | [15]; at 50.0 µM 5% | [1]; at 1.2 µM -2% | [1]; at 3.7 µM -3% | [1]; at 11.0 µM -4% | [1]; at 33.0 µM -9% | [2]; at 1.2 µM 1% | [2]; at 3.7 µM -2% | [2]; at 11.0 µM 0% | [2]; at 33.0 µM 1% | [16]; at 1.2 µM 0% | [16]; at 3.7 µM 0% | [16]; at 11.0 µM 0% | [16]; at 33.0 µM 4% | [3]; [17] 0% | [3]; [18] 26% | [3]; at 50.0 µM 21.1% | [4]; at 1.2 µM 1% | [4]; at 3.7 µM 7% | [4]; at 11.0 µM 16% | [4]; at 33.0 µM 12%
